Data: PubChem BioAssay (NCATS)
Inconclusive results are not listed. Where a call stands in place of a potency, no number is given. Activity calls are given as the source filed them. Calls follow the shape of the dose curve; as a rule, active = well fitted cell-killing curve with a large enough effect; inconclusive = small, poorly fitted or top-dose-only effect, or effect the other way; inactive = no such curve, though single readings can be large or run the other way.

Experiments:
[1] = Viability qHTS for spleen associated tyrosine kinase inhibitor (SYKi) naive MV4-11 cells (AID 1963823); also: nearly all actives have a fitted effect of over 40% in size
In short: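 Cells: MV4-11, SYK inhibitor naive, 500 per well. Treatment: library compounds, 72 hr, 37 C, 5% CO2. Read-out: CellTiter-Glo luminescence after 10 min RT.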

[2] = Viability qHTS for spleen associated tyrosine kinase inhibitor (SYKi) drug resistant MV4-11 cells (AID 1963824); also: nearly all actives have a fitted effect of over 35% in size
In short: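 SYK-inhibitor-resistant MV4-11 AML cells were seeded at 500 per well onto compound and cultured 72 hours (37 °C, 5% CO2). CellTiter-Glo was then added, and after 10 min at room temperature, luminescence gave viability.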

SMILES | Potency [1] | Potency [2]
Cn1c(=O)cc(N2CCCC(N)C2)n(Cc2ccccc2C#N)c1=O (stereo unspecified) | inactive | inactive
C=C1C2(C)CC3C4(C)OC(C5OC56C4=CC(=O)OC6(C)C)C3(C)C13C(=O)OC(C)C3(O)C2=O (stereo unspecified) | inactive | inactive
CC1=CC(=O)C2(OC3OC(C)C(O)C(OC(=O)/C=C/c4ccccc4)C3O)C=COC(OC3OC(CO)C(O)C(O)C3O)C12 (stereo unspecified) | inactive | inactive
